TbPYK inhibitor – inhibitors of Trypanosoma brucei pyruvate kinase. TbPYK enzyme, Kinase-Glo Plus ATP luminescence, 45 min. Potency, µM (titrated, usually from 76.8 µM), for the others: top-dose activity, negative = inhibition, most hits filed as inhibitors. actives 0.12% (n = 410,000); further: nearly all actives have a fitted effect of over 50% in size
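Readout: single end-point luminescence (Kinase-Glo Plus, 10 min). Reaction conditions were TbPYK/substrate plus 130 uM ADP, 45 min at RT, pH 7.2 TEA buffer. No-enzyme wells served as controls, and data were normalized before concentration-response fitting.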
RE007 growth inh – less growth of the S. pombe RE007 Vpr strain; S. pombe RE007 Vpr strain, BacTiter-Glo ATP luminescence, 24 h; Potency, µM (doses to about 92.2 µM), for inactives: top-dose activity change, negative = less growth, most hits filed as inhibitors; actives 0.21% (n = 360,000); AID 651644; active means well fitted falling curve with a large enough effect; inconclusive means small, poorly fitted or top-dose-only effect; inactive means no such curve, though single readings can be large or run the other way; further: nearly all actives have a fitted effect of over 50% in size
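Fission yeast RE007 carrying one integrated HIV-1 vpr copy, seeded at OD 0.01 in PMG+AL medium with 23 nL pinned compound. Grown 24 h at 30 degrees; viability read by BacTiter-Glo luminescence after 5 min.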
LmPK inh – blocks Leishmania mexicana pyruvate kinase activity | Q27686 | purified LmPK, Kinase-Glo ATP luminescence, 1 h | Potency, µM (series often up to 57.5 µM), without a hit: at the highest dose activity change, negative = inhibition, hits mostly inhibitors | actives 0.37% (n = 290,000) | AID 1721
Target sequence (Q27686 whole entry, looked up): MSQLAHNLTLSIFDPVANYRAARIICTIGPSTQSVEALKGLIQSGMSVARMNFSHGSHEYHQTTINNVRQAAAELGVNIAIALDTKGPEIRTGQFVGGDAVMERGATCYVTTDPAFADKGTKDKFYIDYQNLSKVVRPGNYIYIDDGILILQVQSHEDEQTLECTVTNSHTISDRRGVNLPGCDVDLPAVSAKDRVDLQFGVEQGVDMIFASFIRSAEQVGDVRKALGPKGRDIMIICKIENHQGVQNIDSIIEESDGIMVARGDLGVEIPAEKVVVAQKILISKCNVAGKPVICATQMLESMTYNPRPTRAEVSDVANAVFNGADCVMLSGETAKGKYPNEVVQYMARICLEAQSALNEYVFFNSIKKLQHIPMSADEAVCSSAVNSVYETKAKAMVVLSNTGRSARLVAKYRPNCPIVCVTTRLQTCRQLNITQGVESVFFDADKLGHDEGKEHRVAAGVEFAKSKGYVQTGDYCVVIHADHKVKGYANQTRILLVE
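In 50 mM imidazole pH 7.2 with 7 mM MgCl2, LmPK (0.1 nM) turned over PEP (0.5 mM) and ADP (0.1 mM) for 1 h at room temperature. Luciferase read-out of ATP.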
Giardia FBPA inh – inhibitors of Giardia lamblia fructose-1,6-bisphosphate aldolase; purified Giardia FBPA; actives 0.71% (n = 290,000); Potency, µM (titrated, usually from 59.6 µM), for inactives: at the highest dose activity, negative = inhibition, most hits filed as inhibitors; further: nearly all actives have a fitted effect of over 55% in size
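Giardia FBPA (40 nM reagent) was preincubated 10 min at RT with compound (up to 57.5 uM final), then substrate plus GAPDH/TPI/NAD/arsenate coupling system with diaphorase/resazurin was added; resorufin fluorescence (525/598 nm) was read after 20 min.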
Sm TGR block – S. mansoni TGR enzyme inhibition; Q962Y6; purified TGR, DTNB reduction, TNB absorbance 405 nm; Potency, µM (top dose mostly 114 µM), for the others: at the highest dose activity change, negative = inhibition, usual class: inhibitors; actives 3% (n = 360,000); further: nearly all actives have a fitted effect of over 60% in size
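First, TGR (20 nM dispensed) and NADPH were mixed with compound. Second, a 15 min room-temperature incubation followed. Third, further NADPH and then DTNB were added to start the reaction. Finally, TNB absorbance was monitored kinetically.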
Numbers without * were called inactive; ? = inconclusive; . = not tested or not shown; [ ] = another dose, or the depositor's remark. This is a sample that favours compounds with a hit; in the whole collection about 3.3% have one here. Unless noted, the call rests on the fitted dose curve; in most records, active means well fitted curve in the direction sought with a large enough effect; inconclusive means small, poorly fitted or top-dose-only effect, or another doubt; inactive means no such curve, though single readings can be large; an effect the other way counts as inactive or inconclusive. On the % scale 0 is the no-effect control and ±100 the full control effect; potency means the concentration at half of the fitted maximal effect.

SMILES	TbPYK inhibitor	RE007 growth inh	LmPK inh	Giardia FBPA inh	Sm TGR block
Nc1nc(C2CCCCC2)cs1	-2%	-14%	4%	-12%	19%
CC(C)CCC1(CCNC(=O)c2cccs2)CCOC(C)(C)C1 (configuration not stated)	-11%	13%	7%	-2%	0%
O=C(NC1(C(F)(F)F)NC(=O)N(Cc2ccccc2)C1=O)c1cccnc1 (configuration not stated)	5%	1%	4%	6%	2%
O=C(NCCc1ccccc1)c1ccc2nc(-c3ccco3)c(-c3ccco3)nc2c1	?	-19%	7%	?	1.3µM*
CN(C)S(=O)(=O)c1ccc(C(=O)OCC(=O)c2csc(N3CCCCC3)n2)cc1	-11%	9%	.	.	-7%
O=C(c1ccccc1)c1ccc2nc(-c3ccco3)c(-c3ccco3)nc2c1	?	-3%	-4%	?	.
Cc1ccc(-c2cc(-c3ccc(C)cc3)[n+](-c3ccccc3)c(-c3ccc(C)cc3)c2)cc1	1%	-13%	.	.	-4%
COc1ccc(C(=O)/C=C/C(=O)N(CC(=O)NC2CCCCC2)Cc2ccccc2OC)c(O)c1	-13%	-3%	-2%	7%	1µM*
CSCC[C@H](NC(=O)C1CCN(S(=O)(=O)c2ccc(C)cc2)CC1)C(=O)NCc1ccco1	-9%	11%	10%	1%	45µM*
COc1cc(C2CC(=O)Oc3cc(O)ccc32)cc(OC)c1OC (configuration not stated)	2%	4%	.	1%[89.2 µM]	.
O=C(Nn1c(O)c(C=C2N=c3ccccc3=N2)sc1=S)c1ccccc1Cl	2%	-8%	-7%	-14%	-13%
O=c1cc(CO)oc(C(Nc2ccccn2)c2ccccc2Cl)c1O (configuration not stated)	-14%	1%	0%	-16%	?
C=CCNc1nc2cc(-c3cccc(NC(C)=O)c3)sc2c(=O)n1C	-1%	13%	.	.	.
O=C(NCc1ccco1)c1cccc(Nc2nc3ccc(Br)cc3[nH]2)c1	2%	-3%	6%	12%	1%
COc1ccc(CNC(=O)C2Cc3c(-c4cccc(C(C)=O)c4)ccnc3O2)cc1OC (configuration not stated)	-9%	-3%	.	.	.
COc1cc(CN2CCN(S(=O)(=O)c3ccc(NC(C)=O)cc3)CC2)cc(OC)c1OC	-20%	.	.	.	2%
C=CCn1c(O)c(N=Nc2ccccc2)c2ccccc21	-17%	4%	-5%	15%	40µM*
CS(=O)(=O)c1nc(S(=O)(=O)c2ccc(Cl)cc2)c(N2CCC(C(N)=O)CC2)s1	1%	-4%	8%	.	11µM*
CCCCCOc1ccc(C)cc1CN(CCCl)CCCl	0%	?	-1%	-24%	11µM*
O=C(O)c1cc(N2N=C(C(F)(F)F)/C(=C/C=C/c3ccco3)C2=O)ccc1Cl	?	-8%	-25%	?	10µM*
CCOc1ccc(NS(=O)(=O)c2cc(C(=O)N3CCN(C(C)=O)CC3)ccc2Cl)cc1	0%	-26%	-2%	.	-6%
O=C(/C=C/c1ccccc1Cl)Nc1ccccc1	-9%	?	14µM*	-10%	11%
CCN1C=CC2=C(C#N)C(N)C(C#N)(C#N)C(c3ccccc3C(F)(F)F)C2C1 (configuration not stated)	-5%	-2%	1%	1%	-36%
COCCC(=O)N1CCC(Oc2ccc(C(=O)N3C[C@@H]4CCC[C@H]3C4)cc2)CC1	2%	3%	2%	14%	-14%
CN(C(=O)COC(=O)c1nc(Cl)c(Cl)c(Cl)c1Cl)C1CCS(=O)(=O)C1 (configuration not stated)	3%	-7%	1%	-5%	35µM*
SMILES	TbPYK inhibitor	RE007 growth inh	LmPK inh	Giardia FBPA inh	Sm TGR block
O=C1NC(c2ccc(Br)cc2)Nc2sc3c(c21)CCC3 (configuration not stated)	-21%	14%	3%	?	21%
Cc1ccccc1/C=N/Nc1ccc(Cl)nn1	1%	8%	-4%	6%	40µM*
O=C(/C=C/c1ccccc1)NCC(=O)N/N=C\c1cccnc1	1%	4%	-6%	6%	4%
COc1cc(-n2c(=S)[nH]c3ccccc3c2=O)c(Cl)cc1Cl	-12%	1%	2%	-6%	11%
Cc1ccc(-c2nnn(CC(=O)N(CC(=O)NCc3ccccc3)c3cccc(C)c3C)n2)o1	1%	-10%	10%	0%	22µM*
COc1ccccc1Cn1cc(C(=O)c2ccc(C)cc2)c(=O)c2cc(F)cc(F)c21	-1%	.	.	.	0%
CCOC(=O)c1nn(-c2ccc(Cl)cc2)cc1O	-9%	-19%	-7%	-2%	-4%
O=C(O)CCc1ccc(-c2ccc(Br)cc2)n1-c1cccc(O)c1	-3%	-11%	-2%	8%	32µM*
O=C(COC(=O)Cc1ccccc1)Nc1ncc(Cl)cc1Cl	-3%	-9%	-1%	1%	-26%
COc1cc(Nc2ccccc2Cl)c([N+](=O)[O-])nc1[N+](=O)[O-]	4%	15%	14%	-8%	40µM*
Clc1ccc(CCNCc2ccncc2)c(Cl)c1	-2%	7%	-4%	?	28µM*
N=C1CCC(=N)c2c1c(O)c1ccccc1c2O	?	?	-12%	6.3µM*	4.5µM*
CN1C(=O)CC(Nc2cccc3cccc(N)c23)C1=O (configuration not stated)	-4%	-26%	4%	?	32µM*
Oc1c(Br)cc(Br)cc1CNc1cccc2cccnc12	-7%	?	0%	?	1.8µM*
Cc1ccc(NC(=O)CN2C(=O)c3ccccc3C2=O)c(C)c1	-3%	3%	-2%	7%	-20%
O=C(CSc1nnc(SCc2ccccc2)s1)N/N=C/C=C/c1ccco1	-1%	7%	1%	-21%	40µM*
c1cncc(C(c2nnnn2C2CCCCC2)N2CCCCC2)c1 (configuration not stated)	0%	-13%	2%	0%	4%
CCN(CC)CCCNC(=O)c1[nH]c2ccccc2c1Sc1ccc(Cl)cc1	-1%	1%	3%	-10%	5µM*
CC1c2cccn2CCN1S(=O)(=O)c1ccccc1 (configuration not stated)	0%	-19%	.	.	40µM*
